Screening data: PubChem BioAssay, National Center for Advancing Translational Sciences (NCATS)
HPGD block = inhibitors of human 15-hydroxyprostaglandin dehydrogenase (HPGD) | P15428 | purified HPGD, NADH fluorescence kinetic, PGE2 substrate | Potency, µM, inactives show at the highest dose activity change, negative = inhibition, most hits filed as inhibitors | hit rate 4.3% among 150,000 | AID 894; also: potency is read from the fitted curve at half-maximal effect
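NADH formation kinetics: reaction with 30 uM PGE2 and 1 mM NAD+ (final), 20 nM enzyme, Tris-HCl pH 8 with Tween 20, after 15 min compound preincubation at room temperature. Fluorescence change, last versus first of five reads.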
Lamin A splicing = LMNA splicing modulation; hit rate 0.01% among 200,000; HeLa LMNA splicing GFP/RFP minigene ratio, 48 h; AID 1487; Potency, µM (highest dose often 46.1 µM), without a hit: top-dose ratio change, negative = inhibition, usual class: inhibitors; active = well fitted inhibition curve with a large enough effect in the signal ratio, with a control signal flat, not every such curve was filed as active; inconclusive = small, poorly fitted or top-dose-only effect, or effect the other way, or a change in a side signal; the % refers to the signal ratio; also: potency is read from the fitted curve at half-maximal effect
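Read-out is the ratio of GFP to DsRed2 object intensity, acquired by 488 nm laser-scanning cytometry on HeLa lamin A-EGFP minigene reporter cells. Compound incubation 48 hrs at 37 °C in Opti-MEM with 2% FBS; DMSO 0.5% final.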
ALOX12 inhib = 12-hLO (ALOX12) enzyme inhibition; purified 12-hLO, xylenol orange hydroperoxide absorbance; P18054; hit rate 0.12% among 150,000; Potency, µM (highest dose often 57.1 µM), for the others: at the top dose activity change, negative = inhibition, actives largely listed as inhibitors; AID 1452; active = well fitted inhibition curve with a large enough effect; inconclusive = small, poorly fitted or top-dose-only effect; also: potency is read from the fitted curve at half-maximal effect; nearly all actives have a fitted effect of over 55% in size
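Hydroperoxide formation by human 12-lipoxygenase from 40 uM arachidonic acid was followed colorimetrically via ferric-xylenol orange complex, using the 573/405 nm absorbance ratio. Enzyme concentration was 150 nM, with 30 min reaction at room temperature.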
ALDH1A1 block = ALDH1A1 (human) enzyme inhibition | P00352 | Purified ALDH1A1, NADH fluorescence, propionaldehyde substrate | Potency, µM (titrated, usually from 75.3 µM), for inactives: at the top dose activity, negative = inhibition, most hits filed as inhibitors | hit rate 7.3% among 220,000;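 also: potency is read from the fitted curve at half-maximal effect; plate controls were no enzyme wells and a reference inhibitor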
Target sequence (P00352 whole entry, looked up): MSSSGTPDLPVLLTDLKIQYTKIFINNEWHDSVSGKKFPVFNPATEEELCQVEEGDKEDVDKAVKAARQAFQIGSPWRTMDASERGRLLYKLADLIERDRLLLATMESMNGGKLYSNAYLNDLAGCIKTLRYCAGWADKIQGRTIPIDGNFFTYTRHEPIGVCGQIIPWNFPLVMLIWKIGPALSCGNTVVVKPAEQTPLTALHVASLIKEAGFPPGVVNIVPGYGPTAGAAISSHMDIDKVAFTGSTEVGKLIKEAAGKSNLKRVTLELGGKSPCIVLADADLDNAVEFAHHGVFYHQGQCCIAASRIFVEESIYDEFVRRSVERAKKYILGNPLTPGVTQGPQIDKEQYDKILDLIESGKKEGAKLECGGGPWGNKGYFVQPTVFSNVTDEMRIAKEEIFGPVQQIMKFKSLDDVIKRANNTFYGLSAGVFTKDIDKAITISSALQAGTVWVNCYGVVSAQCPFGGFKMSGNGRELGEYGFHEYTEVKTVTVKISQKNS
PNC inhibitor = blocks assembly of the perinucleolar compartment; PC3M PTB-GFP, PNC prevalence imaging, 16 h; stronger effect = lower value; activity change (PNC), negative = inhibition, % at 10 µM; hit rate 3.1% among 140,000; AID 2417;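 active = readout at or below -70, meaning at least 70% loss of cells showing the perinucleolar compartment, a nuclear body marking cancer cells; inconclusive = readout between -30 and a set limit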;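 also: plate controls were DMSO wells for no effect and camptothecin positive control wells for full effect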
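Compounds are pinned in duplicate onto adhered PC3M cells stably expressing GFP-tagged PTB and incubated 16 h at 37 C. Cells are then fixed, nuclei stained with Hoechst, and PNC-positive cells counted.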
* marks the source's active call; other numbers are inactive results; ? = inconclusive; . = no result given; [ ] = remark or other dose. Rows were chosen to be rich in hits. Some 10% of all compounds tested hit in one or more screens of this group. Unless noted, calls follow the shape of the dose curve; as a rule, active = well fitted inhibition curve with a large enough effect (not every such curve was filed as active); inconclusive = small, poorly fitted or top-dose-only effect, or another doubt; inactive = no such curve, though single readings can be large or run the other way. Unless noted, % is scaled to controls: 0 for no effect and ±100 for the full control effect.

SMILES	HPGD block	Lamin A splicing	ALOX12 inhib	ALDH1A1 block	PNC inhibitor
CCOC(=O)c1sc(NC(=O)c2ccncc2)c(C#N)c1C	14µM*	?	-7%	3.2µM*	-4
O=C(Nc1ccc(Cn2cccn2)cc1)c1ccc(COc2ccc(Br)cc2)cc1	-5%	-11%	7%	3%	?
O=C(Cn1cnc2c(nnn2Cc2ccc(Cl)cc2)c1=O)N1CCCc2ccccc21	-15%	-2%	2%	22µM*	-16
Cc1ccc(NC(=S)NC(=O)c2ccccc2)cc1NC(=S)NC(=O)c1ccccc1	.	.	.	3.5µM*	.
CCOC(=O)C1=C(C)NC(=S)N(C(C)=O)C1c1ccc(Cl)cc1 (centres undefined)	-9%	?	-19%	8.9µM*	48
CCN1C(=O)/C(=C\c2cn(-c3ccccc3)nc2-c2cccnc2)SC1=S	.	7%[46 µM]	.	1%	.
O=C(Nc1ccc(C(=O)Nc2ccc(C(=O)Nc3ccc(S(=O)(=O)O)c4cc(S(=O)(=O)O)cc(S(=O)(=O)O)c34)cc2)cc1)Nc1ccc(C(=O)Nc2ccc(C(=O)Nc3ccc(S(=O)(=O)O)c4cc(S(=O)(=O)O)cc(S(=O)(=O)O)c34)cc2)cc1	-21%	.	9%	?	.
COC(=O)c1cc(=O)n(Cc2cccs2)c(=Nc2ccc(F)cc2)s1	.	.	.	10µM*	.
Cc1cc(=O)oc2cc(OCC(=O)N3c4ccccc4CC3C)ccc12 (centres undefined)	?	?	-9%	?	-85*
CC(C)(C)CC(C)(C)NCC(=O)Nc1c2c(nc3ccccc13)CCC2	.	.	.	9.5µM*	.
Cc1nn(Cc2ccccc2)c(Cl)c1C(=O)OC(C)C#N (centres undefined)	.	-26%[46 µM]	.	22µM*	.
COc1ccc(NC2=CC(c3cccc(OC)c3)N(c3ccc(OC)cc3)C2=O)cc1 (centres undefined)	?	5%	-5%	25µM*	-29
O=C(O)CNC(=O)c1ccc(OC(F)F)cc1	-4%	2%	-3%	6%	?
CCOC(=O)C1=C(C)c2ccccc2N(C(=O)OC)C1(C)C(=O)OCC (centres undefined)	?	.	?	32µM*	.
CCOC(=O)C1C(=O)CC(C)(O)C(C(=O)OCC)C1c1ccc(OC)cc1 (centres undefined)	-7%	7%	-11%	6%	?
CC1=C(C(=O)OC(C)C)C(/C=C/c2ccccc2)NC(=O)N1 (centres undefined)	-3%	9%	-1%	-1%	-16
Cc1cccc(OCC(=O)Nc2cccc(C(=O)Nc3ccccc3C(=O)O)c2)c1	?	-6%	1%	5.6µM*	-29
O=C1c2ccccc2NC2(CCCC2)N1O	20µM*	3%	-6%	1%	-108*
c1ccc2sc(SN3CCOCC3)nc2c1	14µM*	-6%	-4%	4µM*	?
CC[C@H]1C2=C3C(CC[C@H]4C(OC)OC[C@](C)([C@@H]34)N(C(=O)OC(C)(C)C)C2)C(CO)C1CO (some centres undefined)	-3%	.	-2%	-6%	.
CCCCN(C)CC(O)Cn1cc(/C=C/C(=O)c2cccs2)c2ccccc21 (centres undefined)	-28%	?	-6%	1%	-100*
CC1(C)NC(=O)N(CCCCOc2cccc(C(F)(F)F)c2)C1=O	-14%	?	-1%	4%	?
Clc1cccc(Nc2nc(-c3ccncc3)cs2)c1	.	9%[46 µM]	.	-2%	.
COC(=O)c1sc(NC(=O)c2cc3c(s2)CCCC3)nc1C	-11%	20%	-10%	-14%	26
CC(=O)OCCCNc1cc(Sc2nc3ccccc3s2)c2nonc2c1[N+](=O)[O-]	2.5µM*	6%	6%	11µM*	16
SMILES	HPGD block	Lamin A splicing	ALOX12 inhib	ALDH1A1 block	PNC inhibitor
CNC(CC(=O)c1ccc([N+](=O)[O-])cc1)C(Cl)(Cl)Cl (centres undefined)	10µM*	?	-8%	0.56µM*	20
CC(=O)c1ccc(N2CCN(c3ncnc4c3c(-c3ccccc3)cn4-c3ccc(C)c(Cl)c3)CC2)cc1	.	3%[46 µM]	.	.	.
CN(CC(=O)Nc1sc2c(c1C#N)CCCCC2)Cc1nc2ccccc2c(=O)[nH]1	.	9%[46 µM]	.	?	.
CCOc1ccc(NC(=O)Cn2cnc3nc4c(cc3c2=O)CCCC4)cc1	.	3%[46 µM]	.	.	.
O=C(NCCc1cn2ccsc2n1)C1CCCCC1	-29%	-9%	3%	2%	13
O=C(Cn1cc2c(n1)CCCCC2)N1CCCCC1	-10%	-4%	-1%	-7%	-119*
Cc1ccc(/C=C/C(=O)c2c(C)cc(C)[nH]c2=O)cc1	-14%	?	1%	-3%	8
NC(=O)CNC(=O)[C@@H]1CC2(CC(c3cccc([N+](=O)[O-])c3)=NO2)CN1C(=O)c1ccccc1 (some centres undefined)	-11%	12%	-1%	1µM*	1
COc1ccc(OC)c(C2C=C(C34CC5CC(CC(C5)C3)C4)NC(=S)N2)c1 (centres undefined)	-12%	?	7.1µM*	2.5µM*	?
CC1CCCN(C(=S)Nc2ccc3nc4n(c(=O)c3c2)CCCCC4)C1 (centres undefined)	-29%	?	-1%	?	-119*
CC1(C)CC(=O)c2sc(NC(=O)Cc3cccs3)nc2C1	-24%	-3%	2%	0.79µM*	187
CC1C2CCC3C4CC=C5CC(N(C)C)CC[C@@]5(C)C4CC[C@@]32CN1C (some centres undefined)	-3%	4%	0%	0%	.
CC(=O)Nc1ccc(S(=O)(=O)Nc2nc3ccccc3nc2Nc2ccccc2)cc1	-18%	-7%	0%	-10%	-30
CCOC(=O)c1c(N)sc2c1CCC(CC)C2 (centres undefined)	?	8%	-24%	?	36
CCC1CCCCN1C(=O)CSc1nc(N)cc(N)n1 (centres undefined)	.	6%[46 µM]	.	8.9µM*	.
Cc1cc(C)n(CCc2nc3c4ccccc4nc(SCc4ccc(Cl)cc4)n3n2)n1	.	21%[46 µM]	.	.	.
CC(C)c1nc2sc3c(c2c(=O)o1)CCCC3	-27%	12%	2%	0%	-94*
O=[N+]([O-])c1ccc(N/N=C/c2ccc(O)c(O)c2O)c(S(=O)(=O)N2CCOCC2)c1	.	-8%[46 µM]	.	3.5µM*	.
CCOc1ccc(N2CC(NC(=O)C3CCCCC3)CC2=O)cc1 (centres undefined)	.	6%[46 µM]	.	.	.
COc1ccc(COC(=O)N/N=C2/C[C@@H](O)[C@@H](O)[C@@H]3[C@@H]4C(=O)N([C@@H](C)c5ccccc5)C(=O)[C@H]4CC[C@H]23)cc1	.	.	.	4%[13.5 µM]	.
CCN(CC)c1ccc(C=C2C(=O)OC(c3ccccc3)OC2=O)cc1 (centres undefined)	.	.	.	0.28µM*	.
O=C(N/N=C/c1ccncc1)c1ccc(NC(=O)c2cccc(Cl)c2)cc1	.	.	.	-4%	.
CCC(CC)C(=O)Nc1cccc(C(=O)Nc2ccc(S(N)(=O)=O)cc2)c1	.	.	.	-4%	.
O=C(NC(=S)Nc1ccc2[nH]ncc2c1)c1ccccc1	?	-3%	?	10µM*	?
O=C(NCc1cccnc1)/C(=C/c1ccc(-c2cccc(Cl)c2)o1)S(=O)(=O)c1ccccc1	-20%	?	-10%	13µM*	18
CCC(=O)c1ccc(N2CCN(C(=O)c3ccccc3F)CC2)c(F)c1	.	.	.	14µM*	.
Cc1cccc(-c2nc(=S)c3c(n2Cc2ccco2)CCCC3)c1	-15%	-9%	-20%	?	?
